Shown are actives, neighbours in structure and some others; about 1.1% of the full set was active somewhere.
SRC3 inh – human NCOA3 inhibition. Q9Y6Q9. HEK293 GAL4-SRC3 luciferase reporter, luminescence. inhibition, % at 3.6 µM. actives 0.17% (n = 360,000). AID 588352;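 active = inhibition above a per-campaign cutoff, the mean of all compounds plus 3 SD, cut at about 60% in these data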;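 also: higher means less SRC3-driven luciferase light from the GAL4 reporter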
NCOA2 inhibitor – inhibits human steroid receptor coactivator 2; inhibition, % at 9 µM; AID 651957; actives 0.17% (n = 370,000); HEK293 GAL4-SRC2 luciferase reporter, luminescence;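 active = inhibition above the mean inhibition of all tested compounds plus 3 SD, set per campaign, cut at about 52% in these data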
NCOA1 inh – inhibitors of human steroid receptor coactivator 1 (SRC1); HEK293 GAL4-SRC1 luciferase reporter, luminescence; actives 0.12% (n = 360,000); AID 588354; Q15788; inhibition, % at 3.6 µM;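 active = inhibition above the campaign mean plus 3 SD, with each screening campaign given its own cutoff, cut at about 60% in these data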
COUP-TFII inh – NR2F2 (human) inhibition, primary screen. P24468. HEK293T NGFI-A luciferase reporter, luminescence. inhibition, % at 8.6 µM. actives 0.7% (n = 370,000). AID 686940;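 active = inhibition above a per-plate cutoff, mean inhibition of test wells between control levels plus 3 SD, cut at about 38% in these data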;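 also: cells cotransfected with COUP-TFII expression vector driving the NGFI-A reporter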
LRH-1 inv ag – suppresses constitutive activity of human LRH-1; actives 0.13% (n = 360,000); inhibition, % at 3.6 µM; O00482; HEK293T StAR-luciferase reporter, LRH-1 transfected, 24 h;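 active = inhibition above the mean inhibition of all tested compounds plus 3 SD, cut at about 73% in these data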
Target sequence (O00482 whole entry, looked up): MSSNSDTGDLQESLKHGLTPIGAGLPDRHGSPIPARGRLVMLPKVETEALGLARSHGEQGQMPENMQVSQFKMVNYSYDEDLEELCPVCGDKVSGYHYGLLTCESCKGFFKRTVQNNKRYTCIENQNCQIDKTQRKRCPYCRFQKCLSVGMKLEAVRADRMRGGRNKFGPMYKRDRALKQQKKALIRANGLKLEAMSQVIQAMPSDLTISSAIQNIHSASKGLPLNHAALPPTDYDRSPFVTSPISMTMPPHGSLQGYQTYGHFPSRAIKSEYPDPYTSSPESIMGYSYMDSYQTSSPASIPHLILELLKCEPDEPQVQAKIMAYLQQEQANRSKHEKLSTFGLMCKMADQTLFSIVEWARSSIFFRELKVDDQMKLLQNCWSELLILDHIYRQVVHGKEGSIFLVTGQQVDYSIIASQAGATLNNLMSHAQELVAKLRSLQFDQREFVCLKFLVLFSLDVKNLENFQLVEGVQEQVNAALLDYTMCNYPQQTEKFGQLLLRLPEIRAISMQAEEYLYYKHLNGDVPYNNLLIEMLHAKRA
GalR3 antag – human GalR3 antagonism; O60755; HEK293 GalR3-CNG cAMP membrane potential fluorescence; galR3 body fused to GalR1 C-terminus; inhibition, % at 3 µM; actives 0.44% (n = 360,000); AID 651719;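 active = inhibition above the screen-wide average plus 3 SD, cut at about 13% in these data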;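 also: forskolin and galanin both at EC90 stimulate the cells; cAMP rise reported by CNG channel membrane potential dye signal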
VP16 Luc counter – inhibits VP16 reporter, flagging COUP-TFII antagonist hits | shares compounds with COUP-TFII inh | HEK293 Gal4-VP16 luciferase reporter, luminescence | inhibition, % at 8.5 µM | actives 25% (n = 2,500); in the data active = inhibition above about 13%
NR2F2 inh conf – COUP-TFII (NR2F2) inhibition, confirmation assay; inhibition, % at 8.5 µM; actives 45% (n = 2,500); HEK293 NGFI-A luciferase reporter, luminescence; AID 687008; shares compounds with COUP-TFII inh;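 active = mean inhibition over three repeats above a set limit taken from the earlier primary screen, cut at about 38% in these data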
A number is an active result; - = inactive; . = no result shown.

SMILES	SRC3 inh	NCOA2 inhibitor	NCOA1 inh	COUP-TFII inh	LRH-1 inv ag	GalR3 antag	VP16 Luc counter	NR2F2 inh conf
c1ccc(CN2CCC(CNc3ncnc4ccccc34)C2)cc1 (stereo not drawn)	-	-	-	41	-	-	-	-
COc1ccc(CCN(Cc2cccs2)S(=O)(=O)c2ccccc2)cc1OC	.	-	.	-	.	.	.	.
COc1ccc(CC(=O)NCC2CCN(C(=O)C(=O)c3cc4ccccc4o3)CC2)cc1	.	-	.	-	.	-	.	.
CC(C)(C)c1ccc(-c2nnc(SCC(=O)Nc3ccc4cn[nH]c4c3)n2-c2ccc(Cl)cc2)cc1	.	-	.	-	.	.	.	.
Cc1ccc(CN2CCN(Cc3ccc(-n4cccn4)cc3)CC2CCO)cc1 (stereo not drawn)	-	-	-	-	-	-	.	.
COc1ccc(/C=C2/SC(=S)N(CCC(=O)O)C2=O)cc1	-	84.3	-	45.9	-	-	-	56.0
CC(=O)Oc1c(Cl)cc(N(C(C)=O)S(=O)(=O)c2ccccc2)c2ccccc12	-	-	-	53	-	-	28	-
Fc1ccccc1CNc1ncnc2sccc12	-	-	-	48	-	-	-	41
NS(=O)(=O)c1ccc(NC(=O)COc2ccc(C(=O)c3ccc(F)cc3)cc2)cc1	-	-	-	38.3	-	-	-	-
CCC[C@H]1[C@H](N)CC[C@@]23CCCN2C(=O)CCC[C@@H]13	.	.	.	-	.	.	.	.
Cc1ccc(S(=O)(=O)N2CCN(c3ncnc4sccc34)CC2)cc1	-	-	-	50.0	-	-	-	-
COc1ccccc1NC(=O)Cn1c(C)cc(=O)c2cccc(OC)c21	-	-	-	51	-	-	-	42
O=C(Nc1ccc(F)cc1F)C1CCN(c2nnc(-n3cccc3)s2)CC1	.	-	.	-	.	.	.	.
COc1ccc(O)c(/C=N/NC(=O)c2ccc(CSc3nc(C)cc(C)n3)cc2)c1	-	-	-	-	-	-	.	.
CC(C)(C)OC(=O)NC1CCN(c2nc(-c3ccc(Br)cc3)cs2)CC1	.	.	.	39	.	.	-	-
Cc1ccc(S(=O)(=O)NCC(=O)OC(C)C(=O)NCc2ccc3c(c2)OCO3)cc1 (stereo not drawn)	-	-	-	-	-	-	.	.
CC(=O)N[C@@H]1C[C@@H]2O[C@@H](CO)CC[C@@H]2O[C@@H]1CCc1ccc(C#CC2(O)CCCC2)cc1	.	-	.	-	.	.	.	.
Fc1cccc(Cn2ccc3ccc(-c4ccc5ccn(Cc6ccccc6)c5c4)cc32)c1	.	-	.	-	.	.	.	.
Cc1c(C(=O)NNC(=O)c2ccccc2O)oc2ccccc12	-	-	-	-	-	-	.	.
CCOC(=O)CSc1nc(N)c(C#N)c(-c2ccc(OCC)cc2)c1C#N	-	-	-	-	-	-	.	.
CCN(CC)CCNC(=O)c1ccc2c(c1NCCO)C(=O)c1ccccc1C2=O	62.8	-	-	64.1	-	-	-	-
CC(CNC(=O)c1cc(COc2ccc3ncccc3c2)on1)c1ccccc1 (stereo not drawn)	-	-	-	46	-	-	-	-
Nc1ccc(-c2ncc(-c3ccccc3)o2)cc1	-	79.5	-	79.0	-	-	72.1	61.6
Clc1ccccc1C1=Nn2c(nnc2-c2ccncc2)SC1	65.7	53.9	-	40.1	-	-	-	-
O=C(Cc1coc2cc3c(cc12)CCC3)OCC(=O)N1CCCC1=O	-	54	-	44	-	-	28	-
CCN(CC)c1ccc2cc(C(C)=O)c(=O)oc2c1	-	-	-	-	-	-	.	.
COc1ccc(NC(=O)c2cc(CC(C)C)nc3ccccc23)cc1	-	-	-	42	-	-	-	-
NC(=O)c1ccsc1NC(=O)c1ccc(S(=O)(=O)N2CCCc3ccccc32)cc1	-	-	-	38.2	-	-	-	-
Cc1ccccc1Nc1c(-c2ccc(N3CCOCC3)cc2)nc2cnccn12	-	-	-	-	-	-	.	.

Bioassay records deposited in PubChem BioAssay by The Scripps Research Institute Molecular Screening Center.
